We go through nine molecules from PubChem BioAssay (NCI).

Among the test systems are SK-MEL-2 melanoma; SN12C renal; UO-31 renal; TK-10 renal; ACHN renal; CAKI-1 renal; A498 renal; CCRF-CEM leukemia; MOLT-4 leukemia; SR leukemia; RPMI-8226 leukemia; OVCAR-5 ovarian; OVCAR-4 ovarian; SK-OV-3 ovarian; IGROV1 ovarian; OVCAR-3 ovarian; HS 578T breast; NCI/ADR-RES ovarian; OVCAR-8 ovarian.
Common to all, as to assay: NCI-60 one-dose screen, 48 h (100 = growth as untreated, 0 = no growth, -100 = all killed)
Holding throughout (conditions): 10 µM unless noted

About 83,000 compounds went through this panel and 20% of them were active in at least one assay; those are over-represented in the sample as a whole.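 Growth was measured after 48 h exposure to one concentration of compound in 96-well plates. Values under 10 count as active.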 Unmarked numbers belong to inactive results. Calls of active or inactive are those of the source.

`COc1ccc(-c2cc(C(=O)N=Nc3c(O)[nH]c4ccc(Cl)cc34)c3ccccc3n2)cc1`: the growth is 63.4% with SK-MEL-2 melanoma; 51.4% in the assay on SN12C renal; 80.6% in the assay on UO-31 renal; 116% in the assay on TK-10 renal; -6.95% (active) with ACHN renal; 44.6% in the assay with CAKI-1 renal. Besides, the growth is 148% in the assay on A498 renal; 85.7% with CCRF-CEM leukemia; 68.8% in the assay on MOLT-4 leukemia; 53.1% with SR leukemia; 102% with RPMI-8226 leukemia; 42.5% in the assay with OVCAR-5 ovarian. Further, the growth with OVCAR-4 ovarian was 23.7%; with SK-OV-3 ovarian it was 78.1%; with IGROV1 ovarian, -18.8% (active); in the assay with OVCAR-3 ovarian, 44.2%; with HS 578T breast it was 77.6%; with NCI/ADR-RES ovarian it was 28.7%.

With `C/C(=N\Nc1ccc(S(N)(=O)=O)cc1)c1cnn(-c2cc(=O)[nH]c3ccc(Br)cc23)c1C`, the growth in the assay on SK-MEL-2 melanoma is 20%; in the assay on SN12C renal, 61.2%; in the assay with UO-31 renal it was 54.8%; with TK-10 renal, 146%; with ACHN renal, 81%; with CAKI-1 renal, 76.7%. Moreover, the growth in the assay on A498 renal is 115%; with CCRF-CEM leukemia it was 8.23% (active); in the assay on MOLT-4 leukemia, 18.5%; with SR leukemia, 4.11% (active); with RPMI-8226 leukemia, 74.3%; with OVCAR-8 ovarian, 80.5%. The growth with OVCAR-5 ovarian was 81.4%; in the assay with OVCAR-4 ovarian, 67.7%; in the assay with SK-OV-3 ovarian, 69.2%; with IGROV1 ovarian, 56.9%; in the assay with OVCAR-3 ovarian, 56.2%; in the assay with HS 578T breast, 28.4%. Besides, the growth in the assay with NCI/ADR-RES ovarian was 90.1%.

Consider `Cc1[nH]nc2ccc3nc(-c4cn[nH]c4C(F)(F)F)c4c(c3c12)CCCC4`, for which the growth is -68.2% (active) in the assay on SK-MEL-2 melanoma; -30.5% (active) in the assay with UO-31 renal; -56.2% (active) with TK-10 renal; 1.85% (active) with ACHN renal; -9.8% (active) in the assay with CAKI-1 renal; -61.1% (active) in the assay with A498 renal. For the same molecule, the growth in the assay with CCRF-CEM leukemia was -12.1% (active); with MOLT-4 leukemia, 2.2% (active); with SR leukemia, 16.6%; in the assay with RPMI-8226 leukemia, 1.04% (active); in the assay on OVCAR-5 ovarian, 3.15% (active); in the assay with SK-OV-3 ovarian, -54.2% (active). In addition, the growth was -42.4% (active) with IGROV1 ovarian, -15% (active) with OVCAR-3 ovarian, -28.6% (active) with HS 578T breast and 19.8% in the assay on NCI/ADR-RES ovarian.

`COc1ccc(N=Nc2c(N)nn3c(-c4ccc5c(c4)C=S=C5)ccnc23)cc1`: the growth in the assay on SK-MEL-2 melanoma is 93.4%; with SN12C renal, 39%; in the assay on UO-31 renal, 16.4%; in the assay with TK-10 renal, 82.4%; in the assay with ACHN renal, 31.6%; in the assay on CAKI-1 renal it was 34%. The growth is 144% with A498 renal; 10.1% with CCRF-CEM leukemia; 32.9% with MOLT-4 leukemia; 33.9% in the assay on SR leukemia; 28.8% in the assay with OVCAR-8 ovarian; 80.4% in the assay with OVCAR-5 ovarian. The growth with SK-OV-3 ovarian was 68.7%; in the assay on IGROV1 ovarian it was 27%; in the assay with HS 578T breast, 24.7%; in the assay with NCI/ADR-RES ovarian, 3.61% (active).

Regarding `Fc1ccccc1CNc1nc(SCCN2CCOCC2)nc2c1cnn2CC(Cl)c1ccc(Br)cc1` (stereo not drawn), the growth in the assay with SK-MEL-2 melanoma is 31.1%; in the assay with SN12C renal, 53.2%; in the assay with UO-31 renal, -6.44% (active); in the assay with TK-10 renal it was 58.9%; in the assay on ACHN renal, 25.1%; with CAKI-1 renal, 27%. In addition, the growth in the assay on A498 renal is 53.8%; in the assay on CCRF-CEM leukemia, 22.4%; in the assay on MOLT-4 leukemia it was -25.2% (active); with SR leukemia, -3.85% (active); in the assay on RPMI-8226 leukemia, -6.83% (active); in the assay on OVCAR-8 ovarian, 43.8%. Also, the growth in the assay with OVCAR-5 ovarian is 71.3%; with OVCAR-4 ovarian, 45%; with SK-OV-3 ovarian, 58.3%; with IGROV1 ovarian it was 73.7%; in the assay with OVCAR-3 ovarian, 66.7%; with HS 578T breast, 17%. Besides, the growth in the assay on NCI/ADR-RES ovarian was 33.5%.

As to `Cc1cccc(-c2ccccc2Oc2ccc3nnc(Cl)n3n2)c1`, the growth with SK-MEL-2 melanoma is 105%; in the assay on SN12C renal, 101%; with UO-31 renal, 90.6%; in the assay with TK-10 renal, 103%; in the assay with ACHN renal it was 105%; in the assay on A498 renal it was 117%. Besides, the growth with CCRF-CEM leukemia is 103%; in the assay with MOLT-4 leukemia, 103%; in the assay with SR leukemia it was 86.9%; in the assay with RPMI-8226 leukemia, 107%; in the assay with OVCAR-8 ovarian, 104%; in the assay on OVCAR-5 ovarian, 104%. The growth with OVCAR-4 ovarian is 104%; in the assay with SK-OV-3 ovarian, 124%; in the assay with IGROV1 ovarian it was 103%; with OVCAR-3 ovarian, 112%; with HS 578T breast it was 102%; in the assay on NCI/ADR-RES ovarian, 102%.

For the molecule `COc1ccc2ccccc2c1/C=C1\SC(=Nc2ccc(O)cc2)NC1=O`, the growth in the assay with SK-MEL-2 melanoma is 27.1%; in the assay with SN12C renal it was 6.03% (active); in the assay with TK-10 renal it was 36.9%; with ACHN renal, 17%; in the assay on CAKI-1 renal, 9.94% (active); in the assay on A498 renal, 93.5%. Besides, the growth in the assay on CCRF-CEM leukemia is 2.89% (active); with MOLT-4 leukemia it was 9.45% (active); in the assay with SR leukemia, 20.8%; in the assay with RPMI-8226 leukemia, -12.7% (active); in the assay with OVCAR-8 ovarian, 9.1% (active); in the assay on OVCAR-5 ovarian, 10.3%. The growth was 56.2% in the assay with OVCAR-4 ovarian; 29.6% with SK-OV-3 ovarian; 11.3% with IGROV1 ovarian; 24.1% with HS 578T breast; -5.75% (active) in the assay on NCI/ADR-RES ovarian.

As to `Cc1nn(-c2ccccc2)c2nc(C)n(C(=O)N/N=C/c3cccc([N+](=O)[O-])c3)c(=O)c12`, the growth in the assay on SK-MEL-2 melanoma is 92.9%; in the assay with SN12C renal, 94.4%; in the assay with UO-31 renal, 81.4%; in the assay with TK-10 renal it was 138%; with ACHN renal it was 91%; in the assay with CAKI-1 renal it was 90.8%. Besides, the growth in the assay with A498 renal was 136%; in the assay with MOLT-4 leukemia, 79.2%; with SR leukemia, 98.6%; in the assay on RPMI-8226 leukemia it was 94%; in the assay with OVCAR-8 ovarian, 94.5%; in the assay on OVCAR-5 ovarian, 84.7%. Also, the growth with OVCAR-4 ovarian was 53.2%; with SK-OV-3 ovarian, 106%; with IGROV1 ovarian, 91.9%; with OVCAR-3 ovarian it was 99.8%; in the assay on HS 578T breast, 91.2%; with NCI/ADR-RES ovarian, 93.3%.

`OC(c1ccccc1)(c1ccccc1)C1CCN(c2ccc3nnc(Cl)n3n2)CC1`: the growth with SK-MEL-2 melanoma was 31.3%; in the assay on SN12C renal it was 50.1%; in the assay on UO-31 renal, -74.1% (active); in the assay with TK-10 renal, 49.7%; in the assay with ACHN renal, 29.7%; in the assay on CAKI-1 renal, 30.8%. Further, the growth in the assay with A498 renal was 77.8%; with CCRF-CEM leukemia, 18.2%; in the assay on MOLT-4 leukemia, -2.45% (active); in the assay with SR leukemia it was -22.3% (active); in the assay with RPMI-8226 leukemia it was 13.8%; in the assay on OVCAR-8 ovarian, 33.9%. Moreover, the growth with OVCAR-5 ovarian is 70%; in the assay on SK-OV-3 ovarian, 90.2%; with IGROV1 ovarian it was 39.8%; in the assay on HS 578T breast, 71.1%; with NCI/ADR-RES ovarian, 18.6%.
